Rows were chosen to be rich in hits. Some 1.1% of all compounds tested hit in one or more screens of this group.
OPRM1-OPRD1 inv: inverse agonists of human mu-delta opioid receptor heterodimerization; P35372+P41143; cell-based MOR-DOR heterodimer luminescence, inverse agonism; inhibition, % at 9.3 µM; 0.21% of 340,000 active; AID 504357; in the data active = inhibition above about 22%, passing the limit was not always enough;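 note: 0% = cells with DMSO and 100% = wells without cells with DMSO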
Target sequence (P35372 whole entry, looked up): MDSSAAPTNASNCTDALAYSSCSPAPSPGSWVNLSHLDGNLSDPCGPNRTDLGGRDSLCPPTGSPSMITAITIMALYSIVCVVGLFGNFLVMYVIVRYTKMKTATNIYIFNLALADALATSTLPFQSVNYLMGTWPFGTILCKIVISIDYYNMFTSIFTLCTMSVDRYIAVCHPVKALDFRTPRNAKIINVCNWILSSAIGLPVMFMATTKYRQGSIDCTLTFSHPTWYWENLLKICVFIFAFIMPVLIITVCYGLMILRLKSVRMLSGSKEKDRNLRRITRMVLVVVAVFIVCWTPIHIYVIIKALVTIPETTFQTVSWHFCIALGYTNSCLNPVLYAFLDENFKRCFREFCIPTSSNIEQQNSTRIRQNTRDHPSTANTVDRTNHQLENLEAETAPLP
Target sequence (P41143 whole entry, looked up): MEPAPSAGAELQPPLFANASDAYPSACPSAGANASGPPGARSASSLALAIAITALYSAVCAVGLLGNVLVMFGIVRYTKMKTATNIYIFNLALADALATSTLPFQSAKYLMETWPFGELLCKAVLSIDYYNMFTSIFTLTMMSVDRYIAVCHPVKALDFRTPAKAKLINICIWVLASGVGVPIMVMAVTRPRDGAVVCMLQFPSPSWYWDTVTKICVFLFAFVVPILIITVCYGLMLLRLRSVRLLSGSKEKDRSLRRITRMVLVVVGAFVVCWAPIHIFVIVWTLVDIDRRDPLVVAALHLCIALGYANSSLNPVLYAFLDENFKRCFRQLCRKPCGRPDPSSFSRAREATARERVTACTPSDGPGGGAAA
HTR5A ag: activates human HTR5A in OPRM1-OPRD1 agonist counter-screen. activation, % at 9.3 µM. HTR5A agonist assay, luminescence, cell-based. 0.61% of 340,000 active. P47898; in the data active = activation mostly above about 9.5%, no sharp cut-off; inactive = mostly below about 7.6%;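 note: 0% = cells with vehicle only and 100% = reference agonist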
OPRM1-OPRD1 ag: OPRM1-OPRD1 heterodimerization agonism; P35372+P41143; cells, luminescence; activation, % at 9.3 µM; 0.3% of 340,000 active; in the data active = activation above about 18%;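 note: 0% = vehicle-treated cells and 100% = reference agonist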
HTR5A inv ag: counter-screen for OPRM1-OPRD1 inverse agonists: human HTR5A inverse agonism. P47898. inhibition, % at 9.3 µM. 0.083% of 340,000 active. HTR5A cell line, luminescence; in the data active = inhibition mostly above about 23%, no sharp cut-off; inactive = mostly below about 18%;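 note: 0% = cells with DMSO and 100% = no-cell wells with DMSO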
* = called active by the depositor.

SMILES | OPRM1-OPRD1 inv | HTR5A ag | OPRM1-OPRD1 ag | HTR5A inv ag
O=C(COc1ccc2c(-c3ccccc3)cc(=O)oc2c1)NC1CCS(=O)(=O)C1 (centres undefined) | 4.2 | -0.4 | -0.8 | 1.8
Cc1cc(-c2ccccc2)oc(=O)c1NC(=O)c1ccccc1 | 0.9 | 1.5 | -0.2 | 8.0
CC(/C=C/c1ccco1)=N\NC(=O)CNc1ccc2ccccc2c1 | -0.6 | 12.0* | 0.1 | -18.1
CCn1ncc(S(=O)(=O)Nc2cccnc2)c1C | 5.6 | 9.2 | -1.1 | -22.1
C=CCOc1ccccc1CN(C(=O)CCl)c1ccc2c(c1)OCO2 | -240.1 | 53.1* | 45.1* | -142.3
CC(CNC(=O)COC(=O)c1cccnc1Cl)c1ccccc1 (centres undefined) | 3.4 | 6.1 | -0.5 | -18.4
CC1(c2ccc(C#N)cc2)NC(=O)N(CC(=O)Nc2cc(S(=O)(=O)N3CCOCC3)ccc2Cl)C1=O (centres undefined) | 12.7 | -3.3 | -2.4 | 14.9
Cn1ncc2c(O/N=C(\N)c3ccc(C(F)(F)F)cc3)ncnc21 | -195.6 | 48.1* | 39.2* | 0.6
Cc1cc(=O)[nH]c(SCC(=O)Nc2ccc(Br)cn2)n1 | -11.3 | 13.0* | 2.0 | -34.8
CC1(C)Oc2ccc3ccc(=O)oc3c2/C(=C/O)C1=O | 5.5 | 13.5* | -1.0 | -11.5
Cc1ccccc1NC(=O)CC1C(=O)Nc2ccccc2N1CC(=O)N(C)C1CCS(=O)(=O)C1 (centres undefined) | 7.5 | 0.7 | -1.8 | -1.6
CC(CNC(=O)c1cc(COc2c(F)cccc2F)on1)Oc1cccnc1 (centres undefined) | 5.8 | 7.5 | -1.1 | 26.5
O=C(CS(=O)CC(=O)Nc1cccnc1)Nc1ccc(F)cc1 (centres undefined) | 1.7 | 0.8 | -0.3 | 9.5
CC(C)(C)C(=O)Nc1ccc(/C=C/C(=O)c2ccco2)cc1 | 12.2 | -6.6 | -2.5 | 22.3
Cc1cc(Br)ccc1NC(=O)CN(C)C(=O)CSCc1ccccc1 | -1.5 | 4.4 | 0.3 | -10.8
Cc1cccc2sc(NNC(=O)c3ccc(S(=O)(=O)N4CC(C)CC(C)C4)cc3)nc12 (centres undefined) | -132.7 | 15.2* | 22.6* | -43.0
COc1ccccc1NCC(=O)N/N=C(\C)c1cccs1 | -16.6 | 13.8* | 2.9 | -36.2
CC(C)(C)OC(=O)NCc1ccc(NC(=O)c2nc[nH]c2C(=O)N[C@@H](Cc2ccccc2)C(=O)OCc2ccccc2)cc1 | -227.8 | 24.7* | 40.9* | -105.3
CNC(=S)NNc1nncc2ccccc12 | 11.0 | 12.0* | -2.3 | -30.1
O=[N+]([O-])c1ccc(/C=N/N/C(=N/c2ccccn2)c2ccccn2)cc1 | -18.0 | -1.7 | 3.1 | 3.4
Cc1ccc(S(=O)(=O)NC(=O)N(CCC#N)Cc2ccccc2)cc1 | 18.6 | -0.4 | -4.1 | 1.5
Cn1c(C=O)c(C#Cc2ccccc2)c2ccccc21 | 0.1 | 5.5 | 0.0 | -7.9
Cc1onc(-c2ccccc2Cl)c1C(=O)NCc1nnnn1-c1ccc(F)cc1 | 10.2 | 1.8 | -1.6 | -5.0
Cc1cccc(N2CCN(S(=O)(=O)c3ccc4c(c3)NC(=O)CS4)CC2)c1C | -56.0 | 11.8* | 11.0 | -14.7
O=[n+]1cc(-c2ccccc2)n([O-])c2c1CCCCC2 | -0.8 | 11.3* | 0.2 | -41.5
SMILES | OPRM1-OPRD1 inv | HTR5A ag | OPRM1-OPRD1 ag | HTR5A inv ag
CCn1c(SCC(=O)NC(C)c2ccccc2)nc2ccccc21 (centres undefined) | 20.7 | 5.4 | -3.9 | -17.6
CC(C)c1ccc(/C=C/C(=O)Nc2nc3ccc([N+](=O)[O-])cc3s2)cc1 | 5.0 | 2.1 | -1.0 | -14.7
CC(=O)NC12CC3CC(C1)CC(C(=O)N1CCN(S(=O)(=O)c4ccc(Cl)s4)CC1)(C3)C2 | 6.2 | 11.3* | -1.2 | -4.9
Cc1nc2c(nc1C)C(=O)c1ccccc1C2=O | 8.7 | 0.6 | -2.0 | -2.1
Cc1c(C(=O)OCC(=O)Nc2ccc(S(N)(=O)=O)cc2)oc2c1ccc1ccccc12 | -48.4 | 11.7* | 10.0 | -20.7
CCn1c(Cc2cccs2)nnc1SCC(=O)Nc1ccc(OC)c(OC)c1 | 6.7 | 9.7* | -1.2 | -39.8
CC(=O)NC(Cc1cccc(F)c1)C(=O)NC1CCN(C(=O)c2ccc(C)cc2)CC1 (centres undefined) | 11.1 | 0.3 | -2.2 | -16.6
COc1ccc(C(=O)c2no[n+]([O-])c2C(=O)c2ccc(OC)cc2)cc1 | -200.5 | 25.6* | 40.4* | -56.4
CC(C)Cn1cnc2c(SCc3ccccc3)nc(N)nc21 | 7.0 | -1.4 | -1.4 | 5.5
Oc1cccc(Nc2c3ccccc3nc3ccccc23)c1 | 4.2 | 2.2 | -0.8 | -8.5
COCCN(C(=O)c1cc(-c2ccccc2Cl)nc2ccccc12)c1c(N)n(CC(C)C)c(=O)[nH]c1=O | 16.0 | -0.6 | -4.0 | 5.4
Clc1ccc(OCCCNCc2ccccc2)c2ccccc12 | -30.4 | 10.4* | 6.6 | -38.6
